# Laboratory results as given in PubChem BioAssay (NCI).
# About 79,000 compounds went through this panel and 15% of them were active in at least one assay; those are over-represented in the sample as a whole. Unmarked numbers belong to inactive results. The source made the active and inactive calls. No stated cut-off is given here; in the data, active means growth inhibition above about 70%; inactive means the rest.
# Assays:
# [1] = NCI Yeast Anticancer Drug Screen. Data for the rad52 strain (AID 147);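 further: 0% = growth of vehicle-treated control cultures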; settings: S. cerevisiae rad52 mutant growth inhibition, hits give high values
# Summary of the method: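 Measured: yeast growth inhibition. System: strain with a defined DNA damage repair alteration. Reference: vehicle-treated control cultures.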
# [2] = NCI Yeast Anticancer Drug Screen. Data for the wt1 strain (AID 149);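 further: 0% = growth of vehicle-treated wt1 cultures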; settings: S. cerevisiae wt1 strain (SPY 50644) growth inhibition, hits give high values
# Summary of the method: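 Each compound is tested on wt1 yeast and the loss of growth versus vehicle gives the inhibition value.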
# [3] = NCI Yeast Anticancer Drug Screen. Data for the mgt1 strain (AID 153); settings: S. cerevisiae mgt1 mutant growth inhibition, hits give high values
# Summary of the method: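 After exposure of the mgt1 yeast mutant to compound, growth was measured and reported as inhibition compared with vehicle controls.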
# [4] = NCI Yeast Anticancer Drug Screen. Data for the rad50 strain (AID 155);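 further: 0% = growth of vehicle-only cultures of the same strain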; settings: S. cerevisiae rad50 strain growth inhibition, hits give high values
# Summary of the method: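 Vehicle-treated cultures provide the reference for the growth inhibition reported for compound-exposed, repair-deficient yeast.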
# [5] = NCI Yeast Anticancer Drug Screen. Data for the mec2-1 strain (AID 157); settings: S. cerevisiae mec2-1 strain, hits give high values
# Summary of the method: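 Test agents were screened against the mec2-1 yeast strain, with defined DNA repair or cell cycle alteration. Growth was scored as inhibition against vehicle-only controls.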
# [6] = NCI Yeast Anticancer Drug Screen. Data for the rad14 strain (AID 159);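 further: 0% = growth of vehicle-treated control cultures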; settings: S. cerevisiae rad14 strain growth inhibition, hits give high values
# Summary of the method: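 Inhibition of growth is reported for a repair-deficient yeast mutant following compound treatment, calculated relative to cultures that received vehicle.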
# [7] = NCI Yeast Anticancer Drug Screen. Data for the sgs1 mgt1 strain (AID 161);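 further: 0% = growth of cultures given vehicle only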; settings: S. cerevisiae sgs1 mgt1 strain, hits give high values
# Summary of the method: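 Read-out: growth inhibition vs vehicle controls. Cells: mutant yeast strain deficient in DNA damage repair.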
# [8] = NCI Yeast Anticancer Drug Screen. Data for the CLN2oe strain (AID 163);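 further: 0% = growth of vehicle-only control cultures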; settings: S. cerevisiae CLN2oe strain, hits give high values
# Summary of the method: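 Here, growth inhibition in a cell-cycle-altered yeast strain after compound exposure was quantified against vehicle control growth.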
# [9] = NCI Yeast Anticancer Drug Screen. Data for the cln2 rad14 strain (AID 165);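 further: 0% = growth equal to vehicle treated cultures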; settings: S. cerevisiae cln2 rad14 strain, hits give high values
# Summary of the method: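 Growth of compound-exposed yeast (cln2 rad14 genotype) measured and expressed as inhibition relative to vehicle.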
# [10] = NCI Yeast Anticancer Drug Screen. Data for the bub3 strain (AID 167); settings: S. cerevisiae bub3 mutant strain, hits give high values
# Summary of the method: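 Mutant yeast screening strain plus compound; vehicle-treated cultures serve as the 0% inhibition reference.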
# [11] = NCI Yeast Anticancer Drug Screen. Data for the wt2 strain (AID 169); settings: S. cerevisiae wt2 strain growth inhibition, hits give high values
# Summary of the method: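 Genetically defined yeast strains from a DNA-repair/cell-cycle panel were used. Compound-exposed yeast growth was measured, and the inhibition was calculated relative to vehicle treatment.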
# [12] = NCI Yeast Anticancer Drug Screen. Data for the mlh1 strain (AID 171);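 further: 0% = growth of vehicle-treated control cultures of the same strain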; settings: S. cerevisiae mlh1 strain growth inhibition, hits give high values
# Summary of the method: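 Here the genetically defined yeast mutant is grown with each compound, and the extent to which its growth falls below that of vehicle-exposed cells is reported.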
# [13] = NCI Yeast Anticancer Drug Screen. Data for the sgs1 strain (AID 173);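 further: 0% = growth of vehicle-only control cultures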; settings: S. cerevisiae sgs1 mutant, hits give high values
# Summary of the method: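 Relative growth inhibition, referenced to vehicle, was determined in a yeast strain with a defined alteration affecting DNA damage repair or cell cycle control after compound exposure.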
# [14] = NCI Yeast Anticancer Drug Screen. Data for the mlh1 rad18 strain (AID 175); settings: S. cerevisiae mlh1 rad18 strain growth inhibition, hits give high values
# Summary of the method: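 In this whole-cell yeast screen, a strain with altered DNA damage repair is challenged with compound, and its growth is measured against matched vehicle-treated controls.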
# [15] = NCI Yeast Anticancer Drug Screen. Data for the rad18 strain (AID 177); settings: S. cerevisiae rad18 mutant growth inhibition, hits give high values
# Summary of the method: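 Screen uses a yeast strain with a defined lesion in DNA damage repair; compound effect is read as loss of growth compared to untreated vehicle cultures.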
# [16] = at 5.0 µM (retest, dose inferred, filed as 0.5)
# [17] = at 50.0 µM (retest, dose inferred, filed as 5.0)
compound,measurement,setting,value
N#C/C(=C\NC(=S)Nc1ccc(S(N)(=O)=O)cc1)C(=O)c1ccc2ccccc2c1,growth inhibition,[1]; at 1.2 µM,-2%
same,growth inhibition,[1]; at 3.7 µM,-1%
same,growth inhibition,[1]; at 11.0 µM,0%
same,growth inhibition,[1]; at 33.0 µM,-3%
same,growth inhibition,[1]; at 100.0 µM,3%
same,growth inhibition,[2]; at 1.2 µM,2%
same,growth inhibition,[2]; at 3.7 µM,3%
same,growth inhibition,[2]; at 11.0 µM,1%
same,growth inhibition,[2]; at 33.0 µM,1%
same,growth inhibition,[2]; at 100.0 µM,3%
same,growth inhibition,[3]; at 1.2 µM,-2%
same,growth inhibition,[3]; at 3.7 µM,-3%
same,growth inhibition,[3]; at 11.0 µM,-3%
same,growth inhibition,[3]; at 33.0 µM,-12%
same,growth inhibition,[3]; at 100.0 µM,0%
same,growth inhibition,[4]; at 1.2 µM,-5%
same,growth inhibition,[4]; at 3.7 µM,-16%
same,growth inhibition,[4]; [16],57%
same,growth inhibition,[4]; at 11.0 µM,-18%
same,growth inhibition,[4]; at 33.0 µM,-2%
same,growth inhibition,[4]; [17],97% (active)
same,growth inhibition,[4]; at 50.0 µM,-13.3%
same,growth inhibition,[4]; at 100.0 µM,-1%
same,growth inhibition,[5]; at 1.2 µM,0%
same,growth inhibition,[5]; at 3.7 µM,2%
same,growth inhibition,[5]; [16],87% (active)
same,growth inhibition,[5]; at 11.0 µM,2%
same,growth inhibition,[5]; at 33.0 µM,5%
same,growth inhibition,[5]; [17],95% (active)
same,growth inhibition,[5]; at 50.0 µM,-3.5%
same,growth inhibition,[5]; at 100.0 µM,-1%
same,growth inhibition,[6]; at 1.2 µM,-1%
same,growth inhibition,[6]; at 3.7 µM,-1%
same,growth inhibition,[6]; at 11.0 µM,1%
same,growth inhibition,[6]; at 33.0 µM,2%
same,growth inhibition,[6]; at 100.0 µM,6%
same,growth inhibition,[7]; [16],25%
same,growth inhibition,[7]; [17],96% (active)
same,growth inhibition,[7]; at 50.0 µM,-13.2%
same,growth inhibition,[8]; at 1.2 µM,-2%
same,growth inhibition,[8]; at 3.7 µM,-4%
same,growth inhibition,[8]; at 11.0 µM,-4%
same,growth inhibition,[8]; at 33.0 µM,0%
same,growth inhibition,[8]; at 100.0 µM,-1%
same,growth inhibition,[9]; [16],92% (active)
same,growth inhibition,[9]; [17],78% (active)
same,growth inhibition,[9]; at 50.0 µM,39.2%
same,growth inhibition,[10]; at 1.2 µM,-2%
same,growth inhibition,[10]; at 3.7 µM,-1%
same,growth inhibition,[10]; [16],99% (active)
same,growth inhibition,[10]; at 11.0 µM,-2%
same,growth inhibition,[10]; at 33.0 µM,-3%
same,growth inhibition,[10]; [17],91% (active)
same,growth inhibition,[10]; at 50.0 µM,-16.1%
same,growth inhibition,[10]; at 100.0 µM,-3%
same,growth inhibition,[11]; at 1.2 µM,-1%
same,growth inhibition,[11]; at 3.7 µM,-1%
same,growth inhibition,[11]; at 11.0 µM,-1%
same,growth inhibition,[11]; at 33.0 µM,0%
same,growth inhibition,[11]; at 100.0 µM,-1%
same,growth inhibition,[12]; at 1.2 µM,-1%
same,growth inhibition,[12]; at 3.7 µM,1%
same,growth inhibition,[12]; at 11.0 µM,1%
same,growth inhibition,[12]; at 33.0 µM,3%
same,growth inhibition,[12]; at 100.0 µM,5%
same,growth inhibition,[13]; at 1.2 µM,0%
same,growth inhibition,[13]; at 3.7 µM,2%
same,growth inhibition,[13]; at 11.0 µM,0%
same,growth inhibition,[13]; at 33.0 µM,7%
same,growth inhibition,[13]; at 100.0 µM,9%
same,growth inhibition,[14]; [16],84% (active)
same,growth inhibition,[14]; [17],97% (active)
same,growth inhibition,[14]; at 50.0 µM,22.1%
same,growth inhibition,[15]; at 1.2 µM,-9%
same,growth inhibition,[15]; at 3.7 µM,-1%
same,growth inhibition,[15]; at 11.0 µM,0%
same,growth inhibition,[15]; at 33.0 µM,-1%
same,growth inhibition,[15]; at 100.0 µM,5%
O=[N+]([O-])c1cc[n+]([O-])c(Cl)c1,growth inhibition,[1]; at 1.2 µM,1%
same,growth inhibition,[1]; at 3.7 µM,12%
same,growth inhibition,[1]; at 11.0 µM,10%
same,growth inhibition,[1]; at 33.0 µM,82% (active)
same,growth inhibition,[1]; at 100.0 µM,98% (active)
same,growth inhibition,[2]; at 1.2 µM,-17%
same,growth inhibition,[2]; at 3.7 µM,-26%
same,growth inhibition,[2]; at 11.0 µM,-19%
same,growth inhibition,[2]; at 33.0 µM,100% (active)
same,growth inhibition,[2]; at 100.0 µM,99% (active)
same,growth inhibition,[3]; at 1.2 µM,12%
same,growth inhibition,[3]; at 3.7 µM,-4%
same,growth inhibition,[3]; at 11.0 µM,24%
same,growth inhibition,[3]; at 33.0 µM,99% (active)
same,growth inhibition,[3]; at 100.0 µM,99% (active)
same,growth inhibition,[4]; at 1.2 µM,1%
same,growth inhibition,[4]; at 3.7 µM,9%
same,growth inhibition,[4]; [16],9%
same,growth inhibition,[4]; at 11.0 µM,28%
same,growth inhibition,[4]; at 33.0 µM,100% (active)
same,growth inhibition,[4]; [17],99% (active)
same,growth inhibition,[4]; at 50.0 µM,99.5% (active)
same,growth inhibition,[4]; at 100.0 µM,100% (active)
same,growth inhibition,[5]; at 1.2 µM,5%
same,growth inhibition,[5]; at 3.7 µM,15%
same,growth inhibition,[5]; [16],-3%
same,growth inhibition,[5]; at 11.0 µM,26%
same,growth inhibition,[5]; at 33.0 µM,100% (active)
same,growth inhibition,[5]; [17],99% (active)
same,growth inhibition,[5]; at 50.0 µM,99.7% (active)
same,growth inhibition,[5]; at 100.0 µM,99% (active)
same,growth inhibition,[6]; at 1.2 µM,1%
same,growth inhibition,[6]; at 3.7 µM,5%
same,growth inhibition,[6]; at 11.0 µM,19%
same,growth inhibition,[6]; at 33.0 µM,97% (active)
same,growth inhibition,[6]; at 100.0 µM,100% (active)
same,growth inhibition,[7]; [16],1%
same,growth inhibition,[7]; [17],99% (active)
same,growth inhibition,[7]; at 50.0 µM,99.8% (active)
same,growth inhibition,[8]; at 1.2 µM,-6%
same,growth inhibition,[8]; at 3.7 µM,-4%
same,growth inhibition,[8]; at 11.0 µM,12%
same,growth inhibition,[8]; at 33.0 µM,79% (active)
same,growth inhibition,[8]; at 100.0 µM,99% (active)
same,growth inhibition,[9]; [16],10%
same,growth inhibition,[9]; [17],98% (active)
same,growth inhibition,[9]; at 50.0 µM,99% (active)
same,growth inhibition,[10]; at 1.2 µM,-16%
same,growth inhibition,[10]; at 3.7 µM,-16%
same,growth inhibition,[10]; [16],5%
same,growth inhibition,[10]; at 11.0 µM,-8%
same,growth inhibition,[10]; at 33.0 µM,98% (active)
same,growth inhibition,[10]; [17],99% (active)
same,growth inhibition,[10]; at 50.0 µM,99.5% (active)
same,growth inhibition,[10]; at 100.0 µM,99% (active)
same,growth inhibition,[11]; at 1.2 µM,-55%
same,growth inhibition,[11]; at 3.7 µM,-50%
same,growth inhibition,[11]; at 11.0 µM,-42%
same,growth inhibition,[11]; at 33.0 µM,99% (active)
same,growth inhibition,[11]; at 100.0 µM,99% (active)
